PubChem BioAssay
Several values for one entry are separate records, joined by “and”; a condition that tells them apart may be missing. Equal values may be shown once.

Experiment: sensitizers of A549 cells to miR-34 induction, primary screen, imaging, A549 dox-inducible miR-34, nuclei and caspase counts (AID 1347080); further: test concentration not given here
Settings: A549 miR-34 inducible, Hoechst nuclei count, 48 h; measured here: total cells with miR-34 induction; stronger effect = lower value

Row | SMILES | cell count
1 | O=C(Cn1ccnc1[N+](=O)[O-])NCCO | 8390 and 10900
2 | Cc1[nH]c(C)c(Cl)c(=O)c1Cl | 11500 and 9370
3 | C[C@H]1COc2c(C3(N)CC3)c(F)cc3c(=O)c(C(=O)O)cn1c23 | 8060 and 10100
4 | CC(C)(O)c1ccccc1CC[C@@H](SCC1(CC(=O)O)CC1)c1cccc(/C=C/c2ccc3ccc(Cl)cc3n2)c1 | 9780
5 | CCN1CCN(c2cc3c(cc2F)c(=O)c(C(=O)O)cn3C2CC2)CC1 | 8550 and 10100 and 9090
6 | CCN1CC(CCN2CCOCC2)C(c2ccccc2)(c2ccccc2)C1=O (stereo not drawn) | 7960 and 7680
7 | COC(=O)CCc1ccc(OCC(O)CNC(C)C)cc1 (stereo not drawn) | 9510 and 7720 and 9690
8 | CC(=O)Nc1ccc(OCC(O)CNC(C)C)cc1 (stereo not drawn) | 8450 and 10300
9 | Cc1ccc(C(=O)c2ccc(CC(=O)O)n2C)cc1 | 9430 and 10400 and 9670
10 | CN1CCN(c2c(F)cc3c(=O)c(C(=O)O)cn4c3c2SCC4)CC1 | 7420 and 9770 and 9480
11 | COc1cc(N)c(Cl)cc1C(=O)NC1CCN(Cc2ccccc2)CC1 | 7810
12 | O=C(O)P(=O)(O)O | 8080 and 11700
13 | CCCCCCCCCCCCCCCCOP(=O)([O-])OCC[N+](C)(C)C | 5900 and 10200
14 | CN(C)CCCSc1ccccc1NC(=O)/C=C/c1ccccc1 | 7810 and 9010
15 | CC(C)(C(=O)c1cccnc1)c1cccnc1 | 10400 and 8590 and 12100
16 | NC(=NCCCCCCN=C(N)/N=C(\N)Nc1ccc(Cl)cc1)/N=C(\N)Nc1ccc(Cl)cc1 | 1670 and 3350
17 | CC1(C)S[C@@H]2[C@H](NC(=O)[C@H](N)c3ccccc3)C(=O)N2[C@H]1C(=O)O | 8790 and 10800 and 9210
18 | CC1CCc2cc(F)cc3c(=O)c(C(=O)O)cn1c23 (stereo not drawn) | 8860 and 8230 and 11600
19 | CC1(C)O[C@@H]2C[C@H]3[C@@H]4CCC5=CC(=O)CC[C@]5(C)[C@@]4(F)[C@@H](O)C[C@]3(C)[C@]2(C(=O)CCl)O1 | 5550
20 | CCN(CC)C(=O)N1CCN(C)CC1 | 8740 and 9030 and 11300

Row | SMILES | cell count
21 | COc1ccc(C(=O)NCc2ccc(OCCN(C)C)cc2)cc1OC | 8010 and 10500 and 9070
22 | CC(Oc1c(Cl)cccc1Cl)C1=NCCN1 (stereo not drawn) | 9080 and 9420 and 9240
23 | CN1CCCCC1CCN1c2ccccc2Sc2ccc(S(C)=O)cc21 (stereo not drawn) | 7930 and 7130 and 7860
24 | CN1C(C)(C)CCCC1(C)C | 9180
25 | CN(CCCN1c2ccccc2CCc2ccccc21)CC(=O)c1ccc(Cl)cc1 | 5730 and 6590
26 | CCOC(=O)C1=C(C)NC(C)=C(C(=O)OCC)C1c1ccccc1/C=C/C(=O)OC(C)(C)C | 7100
27 | CC(C(=O)O)c1ccc(C(=O)c2cccs2)cc1 (stereo not drawn) | 9210 and 7840 and 11900
28 | NC(N)=Nc1nc(CSCC/C(N)=N/S(N)(=O)=O)cs1 | 10400 and 8060 and 10100
29 | CC(=O)Nc1ccc(CC(=O)O)cc1 | 9700
30 | CC(=O)OC/C=C(C)/C=C/C=C(C)/C=C/C1=C(C)CCCC1(C)C | 10300
31 | Cn1c(=O)c2c(ncn2CCO)n(C)c1=O | 8860
32 | CN(C)/N=N/c1nc[nH]c1C(N)=O | 11400 and 9140
33 | C[C@@](Cc1ccc(O)c(O)c1)(NN)C(=O)O | 8030 and 8200 and 9200
34 | O=C1c2ccccc2C(=O)c2c1ccc(O)c2O | 8090
35 | CC(C)NCC(O)c1ccc2ccccc2c1 (stereo not drawn) | 8750 and 8620 and 9710
36 | CCOC(=O)OC(C)OC1=C(C(=O)Nc2ccccn2)N(C)S(=O)(=O)c2ccccc21 (stereo not drawn) | 9250 and 8630 and 9370
37 | COc1cc(C(=O)NCc2ccc(OCCN(C)C)cc2)cc(OC)c1OC | 8110 and 8000 and 11800
38 | Nc1nc2c(ncn2CCC(CO)CO)c(=O)[nH]1 | 10200 and 9130 and 9970
39 | CC(C)(Oc1ccc(Cl)cc1)C(=O)O | 9250 and 7700 and 8560

Same assay, conditions: A549 miR-34 inducible, Hoechst nuclei count, 48 h; measured here: total cells without miR-34 induction

Row | SMILES | cell count
40 | O=C(Cn1ccnc1[N+](=O)[O-])NCCO | 9630 and 13100
41 | Cc1[nH]c(C)c(Cl)c(=O)c1Cl | 13300 and 10800
42 | C[C@H]1COc2c(C3(N)CC3)c(F)cc3c(=O)c(C(=O)O)cn1c23 | 8570 and 11500
43 | CC(C)(O)c1ccccc1CC[C@@H](SCC1(CC(=O)O)CC1)c1cccc(/C=C/c2ccc3ccc(Cl)cc3n2)c1 | 10900
44 | CCN1CCN(c2cc3c(cc2F)c(=O)c(C(=O)O)cn3C2CC2)CC1 | 8710 and 12100 and 10300
45 | CCN1CC(CCN2CCOCC2)C(c2ccccc2)(c2ccccc2)C1=O (stereo not drawn) | 8400 and 7650
46 | COC(=O)CCc1ccc(OCC(O)CNC(C)C)cc1 (stereo not drawn) | 10600 and 9170 and 10700
47 | CC(=O)Nc1ccc(OCC(O)CNC(C)C)cc1 (stereo not drawn) | 9920 and 10700
48 | Cc1ccc(C(=O)c2ccc(CC(=O)O)n2C)cc1 | 10300 and 12300 and 10500
49 | CN1CCN(c2c(F)cc3c(=O)c(C(=O)O)cn4c3c2SCC4)CC1 | 7610 and 9850 and 10600
50 | COc1cc(N)c(Cl)cc1C(=O)NC1CCN(Cc2ccccc2)CC1 | 9080
51 | O=C(O)P(=O)(O)O | 9010 and 13100
52 | CCCCCCCCCCCCCCCCOP(=O)([O-])OCC[N+](C)(C)C | 5890 and 10700
53 | CN(C)CCCSc1ccccc1NC(=O)/C=C/c1ccccc1 | 8770 and 7880
54 | CC(C)(C(=O)c1cccnc1)c1cccnc1 | 10800 and 10300 and 13100
55 | NC(=NCCCCCCN=C(N)/N=C(\N)Nc1ccc(Cl)cc1)/N=C(\N)Nc1ccc(Cl)cc1 | 1820 and 4270
56 | CC1(C)S[C@@H]2[C@H](NC(=O)[C@H](N)c3ccccc3)C(=O)N2[C@H]1C(=O)O | 9380 and 11700 and 10600
57 | CC1CCc2cc(F)cc3c(=O)c(C(=O)O)cn1c23 (stereo not drawn) | 9730 and 9310 and 13600
58 | CC1(C)O[C@@H]2C[C@H]3[C@@H]4CCC5=CC(=O)CC[C@]5(C)[C@@]4(F)[C@@H](O)C[C@]3(C)[C@]2(C(=O)CCl)O1 | 7170
59 | CCN(CC)C(=O)N1CCN(C)CC1 | 9520 and 9780 and 13500

Row | SMILES | cell count
60 | COc1ccc(C(=O)NCc2ccc(OCCN(C)C)cc2)cc1OC | 9630 and 10400 and 10800
61 | CC(Oc1c(Cl)cccc1Cl)C1=NCCN1 (stereo not drawn) | 10200 and 10700 and 10300
62 | CN1CCCCC1CCN1c2ccccc2Sc2ccc(S(C)=O)cc21 (stereo not drawn) | 9770 and 7940 and 8940
63 | CN1C(C)(C)CCCC1(C)C | 10300
64 | CN(CCCN1c2ccccc2CCc2ccccc21)CC(=O)c1ccc(Cl)cc1 | 7330 and 7370
65 | CCOC(=O)C1=C(C)NC(C)=C(C(=O)OCC)C1c1ccccc1/C=C/C(=O)OC(C)(C)C | 8720
66 | CC(C(=O)O)c1ccc(C(=O)c2cccs2)cc1 (stereo not drawn) | 10900 and 8270 and 13200
67 | NC(N)=Nc1nc(CSCC/C(N)=N/S(N)(=O)=O)cs1 | 10600 and 9010 and 10700
68 | CC(=O)Nc1ccc(CC(=O)O)cc1 | 10200
69 | CC(=O)OC/C=C(C)/C=C/C=C(C)/C=C/C1=C(C)CCCC1(C)C | 11500
70 | Cn1c(=O)c2c(ncn2CCO)n(C)c1=O | 9160
71 | CN(C)/N=N/c1nc[nH]c1C(N)=O | 12200 and 10200
72 | C[C@@](Cc1ccc(O)c(O)c1)(NN)C(=O)O | 9400 and 9340 and 9790
73 | O=C1c2ccccc2C(=O)c2c1ccc(O)c2O | 8800
74 | CC(C)NCC(O)c1ccc2ccccc2c1 (stereo not drawn) | 9200 and 11000
75 | CCOC(=O)OC(C)OC1=C(C(=O)Nc2ccccn2)N(C)S(=O)(=O)c2ccccc21 (stereo not drawn) | 9750 and 9420 and 11100
76 | COc1cc(C(=O)NCc2ccc(OCCN(C)C)cc2)cc(OC)c1OC | 8650 and 12900
77 | Nc1nc2c(ncn2CCC(CO)CO)c(=O)[nH]1 | 10800 and 9540 and 11400
78 | CC(C)(Oc1ccc(Cl)cc1)C(=O)O | 10200 and 8280 and 9240
